This passage reports INHIBITION results from ChEMBL document CHEMBL4513216, “Probing the Open Global Health Chemical Diversity Library for Multistage-Active Starting Points for Next-Generation Antimalarials” (ACS Infect Dis, 2020).

The campaign covered roughly 69,000 compounds. About 8,600 (12%) showed an effect of 50% or more. What follows is part of a selection rich in strong results, with near analogues and random picks from the rest.

The test deals with Plasmodium berghei. Description: Screen against P. berghei liver stage (PbLuc), transformed with Luciferase, at 10uM. Type of test: functional, HepG2. To be noted: tested at 10 uM.
Take `c1cncc(-n2cnnc2CCCN2CCOCC2)c1`: the INHIBITION is reported as 3.69%.

For the molecule `CN(Cc1ccccc1)C(=O)CCN1C[C@H](C2CC2)[C@@H](N(C)C)C1`, the INHIBITION turned out to be 14.9%.

On to `COc1ccc(NC(=O)CSc2nc(C)cc(C)n2)cn1`, for which the INHIBITION is -5.69%.

Take `CCOC(=O)CN(C)Cc1cnc(C)s1`: the INHIBITION is listed as 8.38%.

For `CC[C@@H]1N(Cc2ccc(C)o2)CCC[C@]12CCC(=O)N2CCOC`, the INHIBITION was 29.3%.

Consider `CCSc1ncc(-c2cc(C3CC3)nc(N)c2C#N)cn1`, for which the INHIBITION was determined as 52.8%.

On to `CN(C)C(=O)C1CN(Cc2ccsc2)CCN(S(C)(=O)=O)C1` (stereo not given), for which the INHIBITION is listed as 20.8%.

As for `Cc1cc(-c2cnn(CCNC(=O)c3cccnc3)c2C2CC2)on1`, the INHIBITION was determined as 38.7%.

For the molecule `O=C1CC(c2cccnc2)C2(CCN(S(=O)(=O)C3CC3)CC2)N1` (stereo not given), the INHIBITION is reported as 9.67%.

Regarding `O=C(c1ccc2[nH]ccc2c1)N1Cc2nc(CN3CCCCC3)oc2C1`, the INHIBITION came to 50.7%.

Regarding `O=C(CCc1nccs1)N1CCCC(n2ccnc2)C1` (stereo not given), the INHIBITION is -1.14%.

As to `c1ccc(OCCN2CCC(n3cncn3)CC2)cc1`, the INHIBITION was 37.4%.

For `CSc1ccc(CNC(c2ccccc2F)c2nccn2C)cc1` (stereo not given), the INHIBITION is recorded as -27.24%.

Regarding `COCC1CC2(CCN(Cc3cnn(C)c3)CC2)CN1c1ncccn1` (stereo not given), the INHIBITION is on record as 18.5%.

As to `Cn1cc(NC(=O)NCc2ccsc2)ccc1=O`, the INHIBITION is on record as 16.1%.

With `Cc1cc(C(=O)N2CCC3(CCNCC3)CC2)c2cccc(C)c2n1`, the INHIBITION worked out at 18.4%.

On to `CCCOCC(=O)NS(=O)(=O)c1ccc2c(c1)OCCO2`, for which the INHIBITION is given as 18.2%.

For `O=C(c1c2c(N3CCCC3)ncnc2n2ccccc12)N1CCCC1`, the INHIBITION is reported as 47.4%.

With `O=C(Nc1cc(F)ccc1OCC1CCCO1)c1ccccn1` (stereo not given), the INHIBITION was -25.9%.

Take `Cn1nc(-c2ccc(Cl)cc2)c(Br)c1C(=O)O`: the INHIBITION is 65.6%.

For `Cc1nc2ccccc2c(=O)n1CCC(=O)N1CCCC1`, the INHIBITION was 17.36%.

As for `CN(C)CCN1C(=O)CC[C@@H]2[C@H]1CCN2C(=O)c1ccc(C#N)cc1`, the INHIBITION is listed as 70.4%.

In the case of `Cn1ccc2c(ccn2CC(=O)Nc2ccc(Br)cc2)c1=O`, the INHIBITION was 63.5%.

`c1cnc(N2CCC3(CCN(Cc4cccnc4)CC3)CC2)nc1`: the INHIBITION is recorded as 61.4%.

With `COCCN1C[C@@H]2CC[C@H]1CN(C(=O)CCn1cc(Cl)cn1)C2`, the INHIBITION is on record as 26.6%.

For the molecule `CCc1cccc2cc(CN)c(=O)[nH]c12`, the INHIBITION was determined as 10.365%.

Take `COCCN1C(=O)CO[C@H]2CN(Cc3ccccc3Cl)C[C@@H]21`: the INHIBITION worked out at 63.4%.

As for `O=C(NCCCc1nc(=O)[nH][nH]1)c1ccc(Cl)cn1`, the INHIBITION stood at 67.5%.

With `CCN(CC)c1ccc(C(=O)N2C[C@H]3CC[C@@H](C2)N(CCOC)C3)cc1`, the INHIBITION is 25.4%.

Regarding `Cc1cnc(C)c(N2CCN(CCCc3ccncc3)CC2)n1`, the INHIBITION came out at 76%.

As to `CC(C)COc1ccc(C2SCC(=O)Nc3c2c(=O)[nH]n3C(C)C)cc1` (stereo not given), the INHIBITION was found to be 52.4%.

Take `CC(=O)N1CCN(c2cc(C3CCNCC3)ccn2)CC1`: the INHIBITION stood at 7.19%.

Consider `Cc1ccc(N2CCC3(CCN(C(=O)C4CCOC4)CC3)CC2)nn1` (stereo not given), for which the INHIBITION amounted to -45.8%.

For `COc1ccc(CN2C[C@H](N3CCCC3=O)[C@@H]3OCCC[C@@H]32)cc1`, the INHIBITION stood at 48.2%.

Turning to `O=C(c1ccncc1)N1CC[C@@H]2[C@@H](CC1)OCCN2c1cccnc1`, the INHIBITION was found to be 12.1%.

Turning to `Cc1ccc(N2C[C@H](C)[C@]3(CCN(c4cccnc4)C3=O)C2)nn1`, the INHIBITION is 38.5%.

As to `CC(=O)N1CCC2(CC1)CC(C(C)C)=NO2`, the INHIBITION is listed as 25.1%.

On to `COc1cc(C2(C(=O)N3CCCC(n4cncn4)C3)CC2)ccc1C` (stereo not given), for which the INHIBITION is -7.81%.

Turning to `Cc1ccccc1CN1CCC(c2nn(CCN)c3nccnc23)C1` (stereo not given), the INHIBITION is 43.6%.

Turning to `CC1=CC(C)(C)N(CN2C(=O)c3ccccc3C2=O)c2ccc(C)cc21`, the INHIBITION is 67.4%.

Turning to `CCc1nnc2n1CCN(C(=O)c1ccc3cc[nH]c3c1)C2`, the INHIBITION was determined as -7.53%.

As to `c1csc(CN2C[C@@H](n3cccn3)[C@H]3OCCC[C@H]32)c1`, the INHIBITION is -2.41%.

For `O=C(c1ccoc1)N1CCC2(CC1)C(=O)Nc1ccccc12`, the INHIBITION turned out to be 25.4%.

Take `Fc1cccc(-c2cccc(N3CCC(NC4CCCOC4)CC3)c2)c1` (stereo not given): the INHIBITION turned out to be 46.5%.

For the molecule `N#Cc1ccc(NCc2cc3n(n2)CCCN(C(=O)C2CCC2)C3)nc1`, the INHIBITION is 14.6%.

In the case of `Cc1ccc(CC2COc3ccccc3C2)c(N)n1` (stereo not given), the INHIBITION was determined as -6.18%.

On to `CC(C)c1nnc2n1CCN(c1nn3cc(C(C)(C)C)nc3s1)C2`, for which the INHIBITION is -34.6%.

On to `CNC(=O)c1c(C)cccc1NCC(=O)Nc1cc(C)nn1C`, for which the INHIBITION is 19.1%.

In the case of `O=C(CCOc1ccccc1F)NC1CCCN(c2ccccn2)C1` (stereo not given), the INHIBITION was -3.71%.

Regarding `CCc1nc(NCCCn2cccn2)c2c(n1)c(C)nn2CC`, the INHIBITION worked out at 64%.

On to `Brc1cccc(-c2noc(C3COCCO3)n2)c1` (stereo not given), for which the INHIBITION is listed as -99.3%.

Turning to `Cc1cc(C(=O)NCCc2c(C)nn(C)c2C)nc(N2CCCCC2)n1`, the INHIBITION is on record as -10.5%.

With `CCc1cccc(NC(=O)CCC(=O)N(C)Cc2nc(C)c[nH]2)c1`, the INHIBITION is reported as 12.8%.

Turning to `OCCN1CCN(Cc2coc(-c3ccccc3)n2)CC1`, the INHIBITION was determined as 59%.

On to `C1CCC(c2nnc3sc(C4CCOC4)nn23)C1` (stereo not given), for which the INHIBITION is 16.7%.
